# How the values were obtained:
# [1] = molecular target: Ribosomal protein S6 kinase beta-1 (Homo sapiens) (UniProt P23443); settings: at 1 µM
# [2] = molecular target: Ribosomal protein S6 kinase beta-1 (Homo sapiens) (UniProt P23443); settings: at 10 µM
# [3] = molecular target: Serine/threonine-protein kinase Nek6 (Homo sapiens) (UniProt Q9HC98); settings: at 1 µM
# [4] = molecular target: Serine/threonine-protein kinase Nek6 (Homo sapiens) (UniProt Q9HC98); settings: at 10 µM
# [5] = molecular target: Serine/threonine-protein kinase Nek7 (Homo sapiens) (UniProt Q8TDX7); settings: at 1 µM
# [6] = molecular target: Serine/threonine-protein kinase Nek7 (Homo sapiens) (UniProt Q8TDX7); settings: at 10 µM
# [7] = molecular target: T1, Serine/threonine-protein kinase NLK (Homo sapiens) (UniProt Q9UBE8); settings: at 1 µM
# T1 sequence (whole entry): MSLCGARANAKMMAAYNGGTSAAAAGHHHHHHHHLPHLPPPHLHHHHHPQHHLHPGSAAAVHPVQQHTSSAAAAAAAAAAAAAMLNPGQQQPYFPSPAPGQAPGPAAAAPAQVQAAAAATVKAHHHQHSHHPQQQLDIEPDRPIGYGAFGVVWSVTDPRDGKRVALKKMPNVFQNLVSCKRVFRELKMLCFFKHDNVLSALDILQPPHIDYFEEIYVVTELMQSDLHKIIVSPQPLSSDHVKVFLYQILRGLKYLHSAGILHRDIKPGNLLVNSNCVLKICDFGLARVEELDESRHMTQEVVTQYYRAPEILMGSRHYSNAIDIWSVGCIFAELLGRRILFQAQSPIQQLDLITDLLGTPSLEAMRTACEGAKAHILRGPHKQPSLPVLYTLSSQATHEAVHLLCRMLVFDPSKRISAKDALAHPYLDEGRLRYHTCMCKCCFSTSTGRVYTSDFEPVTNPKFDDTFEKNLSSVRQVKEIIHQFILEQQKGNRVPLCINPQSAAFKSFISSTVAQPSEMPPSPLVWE
# [8] = molecular target: T1, Serine/threonine-protein kinase NLK (Homo sapiens); settings: at 10 µM
# [9] = molecular target: Serine/threonine-protein kinase PAK 2 (Homo sapiens) (UniProt Q13177); settings: at 1 µM
# [10] = molecular target: Serine/threonine-protein kinase PAK 2 (Homo sapiens) (UniProt Q13177); settings: at 10 µM
# [11] = molecular target: Serine/threonine-protein kinase PAK 4 (Homo sapiens) (UniProt O96013); settings: at 1 µM
# [12] = molecular target: Serine/threonine-protein kinase PAK 4 (Homo sapiens) (UniProt O96013); settings: at 10 µM
# [13] = molecular target: Serine/threonine-protein kinase PAK 5 (Homo sapiens) (UniProt Q9P286); settings: at 1 µM
# [14] = molecular target: Serine/threonine-protein kinase PAK 5 (Homo sapiens) (UniProt Q9P286); settings: at 10 µM
# [15] = molecular target: Serine/threonine-protein kinase PAK 6 (Homo sapiens) (UniProt Q9NQU5); settings: at 1 µM
# [16] = molecular target: Serine/threonine-protein kinase PAK 6 (Homo sapiens) (UniProt Q9NQU5); settings: at 10 µM
# [17] = molecular target: PAS domain-containing serine/threonine-protein kinase (Homo sapiens) (UniProt Q96RG2); settings: at 10 µM
# [18] = molecular target: Activated CDC42 kinase 1 (Homo sapiens) (UniProt Q07912); settings: at 1 µM
# [19] = molecular target: Activated CDC42 kinase 1 (Homo sapiens) (UniProt Q07912); settings: at 10 µM
# [20] = molecular target: ALK tyrosine kinase receptor (Homo sapiens) (UniProt Q9UM73); settings: at 1 µM
# Serine/threonine-protein kinase PAK 2 (Homo sapiens), sequence (Q13177 whole entry): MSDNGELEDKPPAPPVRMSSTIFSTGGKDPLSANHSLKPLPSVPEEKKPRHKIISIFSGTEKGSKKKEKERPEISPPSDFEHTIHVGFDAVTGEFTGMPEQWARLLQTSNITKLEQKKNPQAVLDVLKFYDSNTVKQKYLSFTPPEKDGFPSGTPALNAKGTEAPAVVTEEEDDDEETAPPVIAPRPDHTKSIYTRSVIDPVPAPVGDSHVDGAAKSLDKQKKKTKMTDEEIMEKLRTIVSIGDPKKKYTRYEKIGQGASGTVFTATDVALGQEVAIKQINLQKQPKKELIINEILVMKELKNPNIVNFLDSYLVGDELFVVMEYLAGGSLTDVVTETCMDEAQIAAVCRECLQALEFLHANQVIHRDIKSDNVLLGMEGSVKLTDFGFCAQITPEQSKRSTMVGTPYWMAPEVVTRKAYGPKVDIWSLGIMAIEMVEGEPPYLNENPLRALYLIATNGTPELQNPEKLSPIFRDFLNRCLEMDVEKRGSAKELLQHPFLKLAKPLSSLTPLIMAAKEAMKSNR
# PAS domain-containing serine/threonine-protein kinase (Homo sapiens), sequence (Q96RG2 whole entry, the tested form may be a part): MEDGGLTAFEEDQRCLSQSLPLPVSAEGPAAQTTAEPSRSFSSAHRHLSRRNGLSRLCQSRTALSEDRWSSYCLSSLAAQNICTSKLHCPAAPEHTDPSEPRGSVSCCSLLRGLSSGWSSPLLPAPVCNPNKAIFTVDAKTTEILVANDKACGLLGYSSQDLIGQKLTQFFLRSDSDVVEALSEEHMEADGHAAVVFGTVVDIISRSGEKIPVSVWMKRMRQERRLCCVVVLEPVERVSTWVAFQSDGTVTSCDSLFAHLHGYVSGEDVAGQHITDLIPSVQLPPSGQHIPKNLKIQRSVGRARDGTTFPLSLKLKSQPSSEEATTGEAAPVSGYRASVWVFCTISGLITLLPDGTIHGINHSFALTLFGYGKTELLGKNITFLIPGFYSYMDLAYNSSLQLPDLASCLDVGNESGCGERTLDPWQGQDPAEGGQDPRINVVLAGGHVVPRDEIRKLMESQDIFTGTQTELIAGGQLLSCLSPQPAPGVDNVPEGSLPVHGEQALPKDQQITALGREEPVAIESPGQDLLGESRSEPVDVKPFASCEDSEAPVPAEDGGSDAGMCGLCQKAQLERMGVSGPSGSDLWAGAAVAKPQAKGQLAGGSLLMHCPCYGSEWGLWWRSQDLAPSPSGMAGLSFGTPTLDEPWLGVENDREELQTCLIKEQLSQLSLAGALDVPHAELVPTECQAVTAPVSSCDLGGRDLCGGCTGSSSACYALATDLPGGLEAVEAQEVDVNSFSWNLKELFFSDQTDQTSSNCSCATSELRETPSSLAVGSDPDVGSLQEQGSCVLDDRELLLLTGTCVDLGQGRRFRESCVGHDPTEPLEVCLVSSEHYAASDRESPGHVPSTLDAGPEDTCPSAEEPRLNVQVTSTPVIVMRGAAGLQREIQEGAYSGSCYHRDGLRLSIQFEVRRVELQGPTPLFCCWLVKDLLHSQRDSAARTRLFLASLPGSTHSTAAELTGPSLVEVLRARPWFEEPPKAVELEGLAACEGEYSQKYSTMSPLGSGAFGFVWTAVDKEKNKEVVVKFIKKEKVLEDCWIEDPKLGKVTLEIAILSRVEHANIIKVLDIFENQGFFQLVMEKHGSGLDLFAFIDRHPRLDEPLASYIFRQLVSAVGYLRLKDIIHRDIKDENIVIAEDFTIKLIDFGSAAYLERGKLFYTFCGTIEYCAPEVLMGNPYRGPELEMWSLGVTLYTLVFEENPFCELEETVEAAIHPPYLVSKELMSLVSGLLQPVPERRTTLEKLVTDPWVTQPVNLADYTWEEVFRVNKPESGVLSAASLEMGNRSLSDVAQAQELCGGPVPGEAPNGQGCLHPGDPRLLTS
# Serine/threonine-protein kinase PAK 6 (Homo sapiens), sequence (Q9NQU5 whole entry, looked up, the tested form may be a part): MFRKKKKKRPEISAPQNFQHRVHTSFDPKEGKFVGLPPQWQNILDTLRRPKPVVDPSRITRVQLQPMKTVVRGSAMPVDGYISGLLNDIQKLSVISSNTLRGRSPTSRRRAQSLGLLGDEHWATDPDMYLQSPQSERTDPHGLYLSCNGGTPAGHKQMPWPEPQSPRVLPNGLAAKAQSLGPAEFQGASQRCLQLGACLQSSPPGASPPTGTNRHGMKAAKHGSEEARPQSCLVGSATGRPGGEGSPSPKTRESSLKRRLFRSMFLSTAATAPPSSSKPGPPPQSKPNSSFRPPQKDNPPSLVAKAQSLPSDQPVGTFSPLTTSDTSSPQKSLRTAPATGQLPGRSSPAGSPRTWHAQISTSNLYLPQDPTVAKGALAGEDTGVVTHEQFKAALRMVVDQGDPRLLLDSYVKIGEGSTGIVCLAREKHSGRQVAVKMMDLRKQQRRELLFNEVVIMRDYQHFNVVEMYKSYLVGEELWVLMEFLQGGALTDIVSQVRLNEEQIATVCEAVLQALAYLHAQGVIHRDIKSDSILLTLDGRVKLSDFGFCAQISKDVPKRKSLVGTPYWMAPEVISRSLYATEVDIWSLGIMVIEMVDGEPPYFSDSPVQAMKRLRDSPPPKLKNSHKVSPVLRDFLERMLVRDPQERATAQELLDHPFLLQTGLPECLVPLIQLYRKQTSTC
# Ribosomal protein S6 kinase beta-1 (Homo sapiens), sequence (P23443 whole entry, looked up): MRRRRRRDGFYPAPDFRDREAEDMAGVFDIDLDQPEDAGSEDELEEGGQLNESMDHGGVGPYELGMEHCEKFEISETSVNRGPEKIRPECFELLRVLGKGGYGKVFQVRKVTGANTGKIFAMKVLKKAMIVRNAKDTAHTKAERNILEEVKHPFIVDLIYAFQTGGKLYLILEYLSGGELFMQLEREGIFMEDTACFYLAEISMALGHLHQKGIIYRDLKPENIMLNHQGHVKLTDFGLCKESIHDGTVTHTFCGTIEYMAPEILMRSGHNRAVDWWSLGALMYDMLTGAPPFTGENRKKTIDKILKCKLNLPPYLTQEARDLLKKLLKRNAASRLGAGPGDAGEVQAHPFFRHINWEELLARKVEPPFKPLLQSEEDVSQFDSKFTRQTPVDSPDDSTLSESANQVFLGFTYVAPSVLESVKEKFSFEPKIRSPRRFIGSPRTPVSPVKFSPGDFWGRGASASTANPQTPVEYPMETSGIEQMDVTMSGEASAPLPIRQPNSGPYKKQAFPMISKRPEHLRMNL
# Serine/threonine-protein kinase Nek6 (Homo sapiens), sequence (Q9HC98 whole entry): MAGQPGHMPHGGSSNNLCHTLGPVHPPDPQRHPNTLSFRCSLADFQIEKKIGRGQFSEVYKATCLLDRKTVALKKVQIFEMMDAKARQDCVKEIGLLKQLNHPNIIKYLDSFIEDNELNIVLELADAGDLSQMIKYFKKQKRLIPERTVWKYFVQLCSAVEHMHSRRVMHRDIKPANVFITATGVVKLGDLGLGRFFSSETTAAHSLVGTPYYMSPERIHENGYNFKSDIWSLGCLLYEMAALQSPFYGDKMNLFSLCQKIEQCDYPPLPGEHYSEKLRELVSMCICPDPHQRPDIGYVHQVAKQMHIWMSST
# Serine/threonine-protein kinase PAK 4 (Homo sapiens), sequence (O96013 whole entry, looked up): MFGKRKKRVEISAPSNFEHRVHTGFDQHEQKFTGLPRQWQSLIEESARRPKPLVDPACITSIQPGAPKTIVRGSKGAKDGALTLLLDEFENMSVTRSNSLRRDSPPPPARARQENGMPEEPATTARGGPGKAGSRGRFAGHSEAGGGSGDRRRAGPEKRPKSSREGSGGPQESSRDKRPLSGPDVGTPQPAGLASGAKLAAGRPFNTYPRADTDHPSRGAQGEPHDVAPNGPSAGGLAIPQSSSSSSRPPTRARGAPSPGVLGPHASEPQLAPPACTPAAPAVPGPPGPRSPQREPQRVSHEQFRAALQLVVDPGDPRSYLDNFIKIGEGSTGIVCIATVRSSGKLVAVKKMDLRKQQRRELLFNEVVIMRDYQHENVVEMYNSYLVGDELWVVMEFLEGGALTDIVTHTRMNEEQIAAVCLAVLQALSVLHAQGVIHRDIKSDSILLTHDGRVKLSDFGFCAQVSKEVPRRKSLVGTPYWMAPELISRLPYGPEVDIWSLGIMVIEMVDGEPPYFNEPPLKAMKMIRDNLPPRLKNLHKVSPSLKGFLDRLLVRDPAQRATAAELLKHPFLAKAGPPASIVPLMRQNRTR
# Serine/threonine-protein kinase PAK 5 (Homo sapiens), sequence (Q9P286 whole entry, looked up): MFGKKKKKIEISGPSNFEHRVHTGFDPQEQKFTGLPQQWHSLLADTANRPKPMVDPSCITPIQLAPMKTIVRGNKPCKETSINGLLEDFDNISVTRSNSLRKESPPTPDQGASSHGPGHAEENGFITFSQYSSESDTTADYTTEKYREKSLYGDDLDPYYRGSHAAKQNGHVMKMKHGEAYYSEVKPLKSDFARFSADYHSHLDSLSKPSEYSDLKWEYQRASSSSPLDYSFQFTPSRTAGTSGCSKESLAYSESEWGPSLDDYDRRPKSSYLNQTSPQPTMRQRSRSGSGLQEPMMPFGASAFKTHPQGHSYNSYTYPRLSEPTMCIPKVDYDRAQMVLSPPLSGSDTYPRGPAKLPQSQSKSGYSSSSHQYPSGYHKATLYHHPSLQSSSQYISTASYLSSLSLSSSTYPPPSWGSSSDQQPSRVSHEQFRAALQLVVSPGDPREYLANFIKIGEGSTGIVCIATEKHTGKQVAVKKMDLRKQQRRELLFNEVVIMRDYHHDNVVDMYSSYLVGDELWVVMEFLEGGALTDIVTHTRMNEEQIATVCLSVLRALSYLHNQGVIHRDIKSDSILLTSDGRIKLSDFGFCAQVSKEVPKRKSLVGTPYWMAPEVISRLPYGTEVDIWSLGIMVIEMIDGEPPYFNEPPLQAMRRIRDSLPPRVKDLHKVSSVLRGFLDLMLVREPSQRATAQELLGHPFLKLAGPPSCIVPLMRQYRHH
# Serine/threonine-protein kinase Nek7 (Homo sapiens), sequence (Q8TDX7 whole entry, looked up): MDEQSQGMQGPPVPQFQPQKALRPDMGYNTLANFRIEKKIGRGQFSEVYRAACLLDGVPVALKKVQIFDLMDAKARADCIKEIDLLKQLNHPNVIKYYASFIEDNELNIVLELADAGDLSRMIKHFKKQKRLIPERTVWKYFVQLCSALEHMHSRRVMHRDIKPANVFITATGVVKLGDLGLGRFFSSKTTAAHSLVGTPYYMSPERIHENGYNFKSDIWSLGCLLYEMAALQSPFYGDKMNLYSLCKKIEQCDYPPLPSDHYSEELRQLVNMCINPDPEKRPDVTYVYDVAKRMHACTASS
Compound,residual activity [1] [%],residual activity [2] [%],residual activity [3],residual activity [4] [%],residual activity [5],residual activity [6],residual activity [7] [%],residual activity [8] [%],residual activity [9] [%],residual activity [10] [%],residual activity [11] [%],residual activity [12] [%],residual activity [13] [%],residual activity [14] [%],residual activity [15] [%],residual activity [16] [%],residual activity [17] [%],residual activity [18] [%],residual activity [19] [%],residual activity [20] [%]
O=[N+]([O-])c1ccc(-c2nc(-c3ccc(F)cc3)c(-c3ccncc3)[nH]2)cc1,122,62,109% (inactive),123,99% (inactive),111% (inactive),31,40,105,101,108,98,94,96,102,105,119,50,11,83
Cc1ccc(S(=O)(=O)/C=C/C#N)cc1,133,102,99% (inactive),108,114% (inactive),87% (inactive),101,92,107,98,99,95,106,106,95,84,86,81,75,99
CCOc1cc2ncnc(Nc3cccc(Br)c3)c2cc1OCC,109,54,112% (inactive),125,102% (inactive),101% (inactive),78,34,102,75,100,79,111,82,100,96,56,28,5,75
Oc1ccc(Nc2nc(-c3ccc(Cl)cc3)cs2)cc1,119,87,116% (inactive),123,110% (inactive),106% (inactive),110,74,105,106,103,98,106,104,109,103,126,89,80,82
O=C(Nc1cccc(Nc2cc(Nc3cccc(C(F)(F)F)c3)ncn2)c1)C1CC1,92,110,99% (inactive),126,95% (inactive),93% (inactive),63,27,116,83,94,79,100,98,104,90,64,79,26,88
O=C1NC(=O)c2cc(Nc3ccc(F)cc3)c(Nc3ccc(F)cc3)cc21,81,101,112% (inactive),111,98% (inactive),98% (inactive),92,80,107,79,89,74,98,66,100,64,51,79,34,84
COc1ccc(CNc2nc(N(CCO)CCO)nc3c2ncn3C(C)C)cc1,74,49,107% (inactive),96,96% (inactive),86% (inactive),89,86,102,87,89,56,95,66,87,63,129,70,51,80
CC#CC(=O)Nc1cc2c(Nc3ccc(F)c(Cl)c3)ncnc2cn1,96,98,82% (inactive),91,94% (inactive),100% (inactive),93,79,82,81,99,91,104,107,102,96,99,86,71,81
Nc1ccc2ncnc(NCCc3ccc(Oc4ccccc4)cc3)c2c1,81,51,105% (inactive),120,111% (inactive),117% (inactive),111,96,103,89,107,87,100,81,95,84,65,81,55,81
O=Nc1c(-c2c(O)[nH]c3ccccc23)[nH]c2ccccc12,37,13,91% (inactive),103,106% (inactive),102% (inactive),82,67,103,54,55,14,64,33,63,37,76,34,4,52
O=C1NC(=O)/C(=C/c2ccc3c(c2)OC(F)(F)O3)S1,73,35,84% (inactive),93,100% (inactive),97% (inactive),107,84,104,76,102,95,80,70,81,78,37,96,70,69
CO[C@H]1C[C@@H]2CC[C@@H](C)[C@@](O)(O2)C(=O)C(=O)N2CCCC[C@H]2C(=O)O[C@H]([C@H](C)C[C@@H]2CC[C@@H](O)[C@H](OC)C2)CC(=O)[C@H](C)/C=C(\C)[C@@H](O)[C@@H](OC)C(=O)[C@H](C)C[C@H](C)/C=C/C=C/C=C/1C,92,147,97% (inactive),118,97% (inactive),115% (inactive),101,91,101,95,89,88,97,109,106,136,,82,63,82
Cn1nc2c3c(cccc31)C(=O)c1ccccc1-2,70,62,108% (inactive),104,107% (inactive),86% (inactive),,87,102,98,97,87,86,,108,,95,61,31,72
c1ccc(-c2n[nH]c3c2oc2ccccc23)cc1,,,94% (inactive),,94% (inactive),,,85,,,95,83,83,86,,,77,65,51,84
Cc1cccc(-c2[nH]c(C(C)(C)C)nc2-c2ccc3c(c2)OCO3)n1,93,65,90% (inactive),107,94% (inactive),95% (inactive),94,87,103,91,97,88,87,102,,,,90,67,82
COc1cc2ncnc(Nc3ccc(NC(=O)c4ccccc4)cc3)c2cc1OC,67,38,103% (inactive),,,86% (inactive),,97,,89,101,103,89,68,108,92,67,13,1,107
O=C1Nc2ccccc2/C1=C1/Nc2ccccc2/C1=N\OCCC(O)CO (configuration not stated),20,6,113% (inactive),113,104% (inactive),,,70,80,78,44,12,61,30,81,27,116,14,1,24
CCN(CC)C(=O)c1ccc(Nc2nc(OCC3CCCCC3)c3nc[nH]c3n2)cc1,58,17,,95,98% (inactive),82% (inactive),,,,,18,2,43,3,58,23,,5,1,65
Cc1cc(Nc2nc(-c3ccccc3)nc3ccccc23)n[nH]1,46,10,105% (inactive),105,105% (inactive),,,,,45,9,2,21,3,47,7,121,13,0,70
Cc1cncc2cccc(S(=O)(=O)N3CCCN(C(=O)CN)C[C@H]3C)c12,,,88% (inactive),,88% (inactive),98% (inactive),90,86,,82,90,85,86,95,88,86,64,69,21,76
O=C1Nc2ccc(Br)cc2/C1=C\c1cc2c([nH]1)CCCC2,84,51,104% (inactive),102,101% (inactive),102% (inactive),97,97,113,100,84,77,,105,,,98,54,50,76
N#Cc1cnc2cnc(NCc3cccnc3)cc2c1Nc1ccc(F)c(Cl)c1,1,-1,,,,,93,89,103,90,65,18,11,5,2,2,63,3,1,90
N#CCCc1ccc2c(c1)-c1[nH]c3ccc([N+](=O)[O-])cc3c1CC(=O)N2,,,,,,,,64,62,37,13,4,16,7,55,16,52,32,13,73
Cc1nc(-c2ccccc2)c(-c2ccncc2)o1,83,56,105% (inactive),,107% (inactive),106% (inactive),103,48,102,101,100,104,106,95,109,90,91,74,64,100
Nc1n[nH]c2nnc(-c3c(-c4ccccc4)nn4ccccc34)cc12,112,100,107% (inactive),98,106% (inactive),106% (inactive),,74,98,87,94,90,112,90,93,99,114,61,29,77
Oc1c2ccccc2c2c3c(cccc13)N=N2,55,14,107% (inactive),101,99% (inactive),89% (inactive),78,71,96,86,88,45,99,64,91,49,81,50,12,61
CC[n+]1c(/C=C/N(C)c2ccccc2)n(-c2ccccc2)c2ccc(-c3nc4ccccc4s3)cc21,130,71,108% (inactive),88,117% (inactive),138% (inactive),,89,109,81,103,100,104,119,102,96,43,110,77,88

# Reference: ChEMBL document CHEMBL2218924, “A broad activity screen in support of a chemogenomic map for kinase signalling research and drug discovery” (Biochem J, 2013)
